# Reference: PubChem BioAssay (Tox21)
# Values joined by “and” are separate entries in the source; they are usually repeats but may differ in a detail not shown here. Equal values may be shown once. Inconclusive results are not listed. A call without a number means that no potency is given here. Some compounds were tested as several samples or in several runs, with calls that do not always agree. Active and inactive are the calls of the source. Unless noted, the call rests on the fitted dose curve; in most records, active means well fitted curve in the direction sought with a large enough effect in the repeat runs; inconclusive means weak or mixed curves; inactive means no such curve, though single readings can be large; an effect the other way counts as inactive or inconclusive.
# Tests used:
# [1] = qHTS assay to identify small molecule antagonists of the thyroid receptor (TR) signaling pathway - cell viability counter screen (AID 743064); further: nearly all actives have a fitted effect of over 50% in size; further: potency means the concentration at half of the fitted maximal effect
# Outline: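 GH3.TRE-Luc rat pituitary cells dosed after 4 hr plating, co-stimulated with T3 at 1 nM final, incubated 23.5 h at 37 C. Viability measured in the same wells by CellTiter-Fluor fluorescence after 30 min further at 37 C.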
# [2] = test system: thyroid hormone receptor (rat, GH3 cells); assay: qHTS assay to identify small molecule agonists of the thyroid receptor (TR) signaling pathway (AID 743066; calls by dose curve)
# [3] = qHTS assay to identify small molecule antagonists of the estrogen receptor alpha (ER-alpha) signaling pathway - cell viability counter screen (AID 743074; calls by dose curve;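 further: HEK293 cells carrying ER-alpha-UAS-bla reporter stimulated with 17beta-estradiol; nearly all actives have a fitted effect of over 45% in size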; further: potency means the concentration at half of the fitted maximal effect)
# [4] = qHTS assay to identify small molecule antagonists of the estrogen receptor alpha (ER-alpha) signaling pathway using the BG1 cell line - cell viability counter screen (AID 743081);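 further: compound given together with 17beta-estradiol as the ER stimulus; nearly all actives have a fitted effect of over 45% in size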; further: potency means the concentration at half of the fitted maximal effect
# Aromatase (Homo sapiens) = Aromatase (Homo sapiens) (UniProt P11511); assay: qHTS assay to identify aromatase inhibitors (AID 743083); further: nearly all actives have a fitted effect of over 55% in size; further: potency means the concentration at half of the fitted maximal effect
# Aromatase (Homo sapiens), sequence (P11511 whole entry, looked up): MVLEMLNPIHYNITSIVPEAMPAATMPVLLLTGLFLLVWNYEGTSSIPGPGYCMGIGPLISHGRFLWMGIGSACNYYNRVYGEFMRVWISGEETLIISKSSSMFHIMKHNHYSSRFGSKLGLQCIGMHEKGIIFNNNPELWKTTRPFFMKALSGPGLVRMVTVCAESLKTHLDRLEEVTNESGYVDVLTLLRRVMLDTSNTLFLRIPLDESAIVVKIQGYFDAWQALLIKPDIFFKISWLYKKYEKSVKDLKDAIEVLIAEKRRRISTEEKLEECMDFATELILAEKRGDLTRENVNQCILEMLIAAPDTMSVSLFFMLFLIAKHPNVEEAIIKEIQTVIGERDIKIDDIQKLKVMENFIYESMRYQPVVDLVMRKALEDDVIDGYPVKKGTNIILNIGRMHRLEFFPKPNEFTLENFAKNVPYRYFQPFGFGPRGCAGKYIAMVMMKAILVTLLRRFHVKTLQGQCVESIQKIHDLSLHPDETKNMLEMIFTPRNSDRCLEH
# [5] = qHTS assay to identify aromatase inhibitors - cell viability counter screen (AID 743084);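 further: cells stimulated with testosterone during compound exposure; nearly all actives have a fitted effect of over 55% in size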; further: potency means the concentration at half of the fitted maximal effect
# [6] = molecular target: Aryl hydrocarbon receptor (Homo sapiens) (UniProt P35869); assay: qHTS assay to identify small molecule that activate the aryl hydrocarbon receptor (AhR) signaling pathway (AID 743085); further: nearly all actives have a fitted effect of over 15% in size; further: potency means the concentration at half of the fitted maximal effect;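 on activation: HG2L7.5c1 human HepG2 liver cells with stably integrated DRE-driven firefly reporter; series mostly up to about 70 µM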
# Aryl hydrocarbon receptor (Homo sapiens), sequence (P35869 whole entry, looked up): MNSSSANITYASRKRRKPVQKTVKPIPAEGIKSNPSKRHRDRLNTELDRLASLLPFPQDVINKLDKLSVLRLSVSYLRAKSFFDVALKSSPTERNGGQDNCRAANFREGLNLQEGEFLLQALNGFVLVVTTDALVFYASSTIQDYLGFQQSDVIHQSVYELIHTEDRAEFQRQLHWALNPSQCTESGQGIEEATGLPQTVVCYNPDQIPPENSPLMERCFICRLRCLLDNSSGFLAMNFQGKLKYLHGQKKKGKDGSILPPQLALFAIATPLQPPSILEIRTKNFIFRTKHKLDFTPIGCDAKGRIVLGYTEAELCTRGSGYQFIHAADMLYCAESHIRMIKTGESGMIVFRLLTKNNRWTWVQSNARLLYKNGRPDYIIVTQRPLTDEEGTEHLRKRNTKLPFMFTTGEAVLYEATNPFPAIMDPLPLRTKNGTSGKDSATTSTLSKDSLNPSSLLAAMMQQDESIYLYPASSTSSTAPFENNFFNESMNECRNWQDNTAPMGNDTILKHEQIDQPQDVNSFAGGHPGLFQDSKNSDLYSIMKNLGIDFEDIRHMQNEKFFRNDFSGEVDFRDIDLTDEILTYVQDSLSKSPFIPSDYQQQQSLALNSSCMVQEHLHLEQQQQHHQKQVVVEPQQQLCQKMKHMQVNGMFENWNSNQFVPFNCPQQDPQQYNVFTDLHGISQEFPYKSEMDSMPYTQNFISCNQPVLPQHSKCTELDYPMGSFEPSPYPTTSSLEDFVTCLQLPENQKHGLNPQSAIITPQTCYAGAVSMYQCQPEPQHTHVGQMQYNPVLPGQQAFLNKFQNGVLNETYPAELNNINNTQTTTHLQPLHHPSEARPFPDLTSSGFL
# Outline: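 HepG2 cells stably carrying a 20-DRE firefly luciferase reporter (HG2L7.5c1) treated with compound for 24 hr at 37C. Luciferase read by ONE-Glo luminescence, with CellTiter-Fluor viability read first.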
# [7] = qHTS assay to identify small molecule that activate the aryl hydrocarbon receptor (AhR) signaling pathway - cell viability counter screen (AID 743086); further: nearly all actives have a fitted effect of over 45% in size; further: potency means the concentration at half of the fitted maximal effect
# Outline: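 HepG2-AhR-luc (HG2L7.5c1) cells, 4000/well, treated 24 h at 37 C with compound; viability measured as CellTiter-Fluor fluorescence after 30 min in the same wells as the luciferase read.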
# [8] = molecular target: Peroxisome proliferator-activated receptor gamma (Homo sapiens) (UniProt P37231); assay: qHTS assay to identify small molecule agonists of the peroxisome proliferator-activated receptor gamma (PPARg) signaling pathway (AID 743094; active means well fitted activation curve with a large enough effect in the signal ratio in the repeat runs, not every such curve was filed as active; the % refers to the signal ratio; further: potency means the concentration at half of the fitted maximal effect)
# Peroxisome proliferator-activated receptor gamma (Homo sapiens), sequence (P37231 whole entry, looked up): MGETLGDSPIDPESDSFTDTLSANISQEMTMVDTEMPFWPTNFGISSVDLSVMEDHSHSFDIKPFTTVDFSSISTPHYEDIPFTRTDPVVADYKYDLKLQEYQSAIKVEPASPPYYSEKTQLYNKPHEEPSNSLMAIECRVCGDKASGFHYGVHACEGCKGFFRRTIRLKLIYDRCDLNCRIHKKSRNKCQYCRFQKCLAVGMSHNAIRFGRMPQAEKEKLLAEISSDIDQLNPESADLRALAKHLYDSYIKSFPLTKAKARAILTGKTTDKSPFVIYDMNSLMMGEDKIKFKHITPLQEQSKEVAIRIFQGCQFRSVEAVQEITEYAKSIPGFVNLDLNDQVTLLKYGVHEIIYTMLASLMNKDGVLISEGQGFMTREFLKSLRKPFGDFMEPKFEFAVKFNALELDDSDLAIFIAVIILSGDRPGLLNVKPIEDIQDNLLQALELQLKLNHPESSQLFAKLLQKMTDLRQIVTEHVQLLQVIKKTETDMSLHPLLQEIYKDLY
# Outline: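 Compounds dissolved in DMSO were added to PPARg UAS-bla HEK293H cells for 17 h at 37C, and reporter expression was quantified by fluorescence intensity after 1 h with LiveBLAzer B/G FRET substrate.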
# [9] = qHTS assay to identify small molecule antagonists of the peroxisome proliferator-activated receptor gamma (PPARg) signaling pathway - cell viability counter screen (AID 743194); conditions: Potency: co-treated with 50 nM rosiglitazone unless noted; further: nearly all actives have a fitted effect of over 55% in size; further: potency means the concentration at half of the fitted maximal effect
# Outline: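 Cytotoxicity counter screen in PPARg-bla HEK293H cells, same wells as reporter assay. Compounds plus 50 nM rosiglitazone (final) for 17 h at 37 C, then viability read by CellTiter-Glo luminescence.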
# [10] = qHTS assay for small molecule agonists of the antioxidant response element (ARE) signaling pathway (AID 743202; active means well fitted activation curve with a large enough effect in the signal ratio in the repeat runs, not every such curve was filed as active; the % refers to the signal ratio; further: potency means the concentration at half of the fitted maximal effect)
# Outline: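 Agonist mode reporter screen: HepG2 cells with ARE-controlled beta-lactamase are incubated with test compounds for 16 h at 37 C, and beta-lactamase activity is measured as fluorescence of cleaved B/G FRET substrate.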
# [11] = qHTS assay for small molecule agonists of the antioxidant response element (ARE) signaling pathway - cell viability counter screen (AID 743203; calls by dose curve; further: nearly all actives have a fitted effect of over 55% in size; further: potency means the concentration at half of the fitted maximal effect)
# Outline: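 Following 16 hrs of compound treatment at 37C, HepG2 cells with an ARE-controlled beta-lactamase gene were lysed with CellTiter-Glo. Luminescence was read after 30 min at room temperature.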
# [12] = qHTS assay for small molecule activators of the heat shock response signaling pathway (AID 743210; active means well fitted activation curve with a large enough effect in the signal ratio in the repeat runs, with a control signal flat, not every such curve was filed as active; the % refers to the signal ratio;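 further: HeLa cells with beta-lactamase reporter driven by heat shock elements; series mostly up to about 63 µM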)
# Outline: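 Quantitative high-throughput format using an engineered HeLa line in which heat shock response elements drive beta-lactamase; after 5 h with compound, cells received a B/G FRET substrate and fluorescence was read.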
# [13] = qHTS assay to identify small molecule antagonists of the thyroid receptor (TR) signaling pathway (AID 743065)
# Outline: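 GH3.TRE-Luc rat pituitary cells (two TREs driving luciferase) were dosed with compound, then stimulated with 1 nM T3 (final) for 23.5 h at 37 C. ONE-Glo luminescence was the read-out, with CellTiter-Fluor fluorescence as the cytotoxicity counter-screen.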
# [14] = molecular target: Estrogen receptor (Homo sapiens) (UniProt P03372); assay: qHTS assay to identify small molecule antagonists of the estrogen receptor alpha (ER-alpha) signaling pathway (AID 743069; active means well fitted curve in the direction sought with a large enough effect in the signal ratio in the repeat runs, not every such curve was filed as active; the % refers to the signal ratio; further: potency means the concentration at half of the fitted maximal effect)
# Estrogen receptor (Homo sapiens), sequence (P03372 whole entry, looked up): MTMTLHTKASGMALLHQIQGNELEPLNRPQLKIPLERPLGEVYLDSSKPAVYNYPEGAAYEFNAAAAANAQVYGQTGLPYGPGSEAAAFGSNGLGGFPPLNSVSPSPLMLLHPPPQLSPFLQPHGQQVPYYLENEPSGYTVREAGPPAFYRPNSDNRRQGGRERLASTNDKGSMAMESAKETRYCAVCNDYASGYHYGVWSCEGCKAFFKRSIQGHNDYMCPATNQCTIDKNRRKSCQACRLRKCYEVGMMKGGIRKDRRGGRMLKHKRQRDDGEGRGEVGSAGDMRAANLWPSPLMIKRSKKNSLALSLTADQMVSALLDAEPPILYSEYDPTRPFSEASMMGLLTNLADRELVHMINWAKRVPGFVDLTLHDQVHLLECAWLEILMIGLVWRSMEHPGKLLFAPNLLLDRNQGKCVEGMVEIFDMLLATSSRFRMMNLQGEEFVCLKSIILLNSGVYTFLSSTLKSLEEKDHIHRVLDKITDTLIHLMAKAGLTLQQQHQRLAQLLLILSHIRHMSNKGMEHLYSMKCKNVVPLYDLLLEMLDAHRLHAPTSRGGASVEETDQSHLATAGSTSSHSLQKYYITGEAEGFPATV
# Outline: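 Reporter cells (ER-alpha-bla, HEK293 background) are conditioned overnight in stripped-serum medium (2% charcoal-stripped FBS). Compound and 17beta-estradiol exposure runs 18 hr at 37C, 5% CO2.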
# [15] = molecular target: Estrogen receptor (Homo sapiens) (UniProt P03372); assay: qHTS assay to identify small molecule agonists of the estrogen receptor alpha (ER-alpha) signaling pathway (AID 743075; calls by dose curve;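 further: HEK293 GripTite cells with ER-alpha and UAS-driven beta-lactamase reporter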)
# [16] = molecular target: Estrogen receptor (Homo sapiens) (UniProt P03372); assay: qHTS assay to identify small molecule agonists of the estrogen receptor alpha (ER-alpha) signaling pathway using the BG1 cell line (AID 743079); further: nearly all actives have a fitted effect of over 20% in size
# [17] = qHTS assay to identify small molecule antagonists of the estrogen receptor alpha (ER-alpha) signaling pathway using the BG1 cell line (AID 743080; calls by dose curve;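 further: BG1 cells stimulated with 17beta-estradiol alongside compound; nearly all actives have a fitted effect of over 25% in size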; further: potency means the concentration at half of the fitted maximal effect)
# Outline: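 Luciferase inhibition measured with ONE-Glo after 30 min at RT in BG1Luc4E2 cells given test compounds and 17beta-estradiol for 21.5 h at 37 C; CellTiter-Fluor viability read in the same wells beforehand.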
# [18] = qHTS assay for small molecule activators of the heat shock response signaling pathway - cell viability counter screen (AID 743209); further: nearly all actives have a fitted effect of over 50% in size; further: potency means the concentration at half of the fitted maximal effect
# Outline: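 Readout: CellTiter-Glo luminescence, 30 min at room temperature. System: HSE-bla HeLa cells, 1500/well, plated overnight. Treatment: compounds in DMSO, 5 h at 37 C.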
# [19] = molecular target: Peroxisome proliferator-activated receptor gamma (Homo sapiens) (UniProt P37231); assay: qHTS assay to identify small molecule antagonists of the peroxisome proliferator-activated receptor gamma (PPARg) signaling pathway (AID 743191; calls by dose curve; further: series mostly up to about 63 µM; nearly all actives have a fitted effect of over 30% in size)
# Outline: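 GeneBLAzer PPARg UAS-bla HEK293H cells, 5 h post-plating, exposed to compounds 17 h at 37C. LiveBLAzer B/G FRET substrate added for 1 h at room temperature; beta-lactamase reporter read by fluorescence intensity.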
SMILES,Potency [1],outcome [2],Potency [3],Potency [4],Potency (Aromatase (Homo sapiens)),Potency [5],Potency [6],Potency [7],Potency [8],Potency [9],Potency [10],Potency [11],Potency [12],Potency [13],Potency [14],Potency [15],Potency [16],Potency [17],Potency [18],Potency [19]
COc1cc(N)c(Cl)cc1C(=O)NC1CN2CCC1CC2 (stereo not drawn),inactive,inactive,inactive,inactive,inactive,inactive,inactive,inactive,inactive,inactive,inactive,inactive,inactive,–,–,–,–,–,–,–
O=C(O)COc1nc(Cl)c(Cl)cc1Cl,–,inactive,–,inactive,inactive,–,inactive,–,–,–,–,inactive,inactive,inactive,inactive,inactive,inactive,inactive,inactive,–
CN(C)C(=S)S,inactive and 27.1 µM (active) and 2.73 µM (active),–,inactive,inactive,8.81 µM (active) and 607 nM (active) and 1.72 µM (active),14 µM (active) and 764 nM (active) and 4.86 µM (active),inactive,inactive and 21.7 µM (active),–,inactive,–,inactive,–,–,–,–,–,–,5 µM (active) and inactive and 2.19 µM (active),–
COc1ccc(N)cc1N,37 µM (active),inactive,–,inactive,12.6 µM (active) and 33 µM (active),12.6 µM (active),–,63.1 µM (active) and inactive,–,21 µM (active),–,19.9 µM (active) and 29.4 µM (active),–,–,–,–,–,–,8.01 µM (active),–
CCOP(=O)(NC(C)C)Oc1ccc(SC)c(C)c1 (stereo not drawn),61.1 µM (active),–,–,–,–,inactive,14.8 µM (active),–,inactive,–,–,inactive,–,–,–,–,–,–,–,–
CN(C)c1ccc(N=Nc2ccccc2)cc1,inactive,inactive,inactive,61.2 µM (active),–,54.5 µM (active),27.3 µM (active),–,–,–,8.64 µM (active),inactive,–,–,–,–,–,–,inactive,–
N#CC(Cl)Cl,59.5 µM (active),–,inactive,inactive,–,–,inactive,inactive,–,–,–,inactive,–,–,–,–,–,–,inactive,–
CCC[CH2][Sn]([CH2]CCC)([CH2]CCC)[O]C(=O)c1ccccc1,1.22 µM (active),–,1.74 µM (active),1.72 µM (active),2.17 µM (active),1.54 µM (active),inactive,2.73 µM (active),–,–,–,273 nM (active),–,–,9.77 µM [cytotoxic] (active),–,–,344 nM (active),1.38 µM (active),–
O=C(O)C1C2CCC(O2)C1C(=O)O (stereo not drawn),inactive,inactive,inactive,inactive,–,–,–,inactive,–,inactive,–,inactive,inactive,–,–,–,–,–,inactive,–
Clc1ccc(CCC(Cn2ccnc2)Sc2c(Cl)cccc2Cl)cc1 (stereo not drawn),inactive,inactive,inactive,inactive,12.7 µM (active),inactive,–,inactive,–,–,–,–,–,–,–,–,–,inactive,–,–
COc1ccc(OC)c(CC(C)N)c1 (stereo not drawn),inactive,–,–,inactive,inactive,inactive,inactive,inactive,inactive,inactive,inactive,inactive,inactive,–,–,inactive,inactive,inactive,inactive,inactive
CC(=O)[O-].CC(=O)[O-].O.O.[Cd+2],24 µM (active),inactive,43 µM (active),inactive,–,42.7 µM (active),inactive,2.69 µM (active),–,0.682 µM (active),–,214 nM (active),–,–,–,–,–,–,–,–
Cc1c(Cl)c(=O)oc2cc(OP(=O)(OCCCl)OCCCl)ccc12,–,inactive,inactive,–,inactive,–,–,inactive,inactive,inactive,inactive,inactive,inactive,inactive,inactive,inactive,inactive,inactive,inactive,inactive
CN(C)CCc1c[nH]c2cccc(O)c12,inactive,inactive,inactive,–,–,inactive,inactive,inactive,inactive,inactive,–,inactive,–,–,–,–,–,–,inactive,inactive
CCCCCCCCCCCCCCCC[n+]1ccccc1,16.8 µM (active) [middle of 4 runs],–,22.9 µM (active) and 24.5 µM (active) and 43 µM (active),–,7.7 µM (active) [middle of 4 runs],32 µM (active) and 54.5 µM (active) and 60.3 µM (active),inactive,–,–,26.6 µM (active) [middle of 4 runs],–,26.9 µM (active) [middle of 4 runs],–,–,–,inactive,–,21.1 µM (active) and 18 µM (active) and 15.4 µM (active),28.8 µM (active) and 24.5 µM (active) and 48.3 µM (active),–
C=CC(=O)OCCCCOC(=O)C=C,17.2 µM (active),–,inactive,–,43.3 µM (active),48.6 µM (active),inactive,inactive,9.77 µM (active),–,27.3 µM (active),–,–,–,–,inactive,inactive,–,5.49 µM (active),–
Clc1ccc(COC(Cn2ccnc2)c2ccc(Cl)cc2Cl)cc1 (stereo not drawn),13.3 µM (active) and 27.2 µM (active),inactive,45.7 µM (active) and 34.5 µM (active),inactive,531 nM (active) and 255 nM (active) and 68.3 nM (active),33.5 µM (active) and 45.3 µM (active) and 60.9 µM (active),inactive,15.3 µM (active),inactive,–,–,25.5 µM (active) and 19.3 µM (active) and 33.5 µM (active),–,–,–,–,–,23.7 µM (active) and 60.9 µM (active),36.3 µM (active) and 12.3 µM (active),–
